Test results from PubChem BioAssay (Tox21).
Several values for one entry are separate records, joined by “and”; a condition that tells them apart may be missing. Equal values may be shown once. Values without a mark were called inactive. Results filed as inconclusive are left out. Where a call stands in place of a potency, no number is given. Activity calls are given as the source filed them. Calls follow the shape of the full dose curve.

Test system: not listed separately
Experiment: Nuclear factor erythroid 2-related factor 2/antioxidant responsive element (Nrf2/ARE) small molecule agonists: luciferase reporter gene qHTS assay in human keratinocytes (AID 1919969); also: potency is read from the fitted curve at half-maximal effect
Conditions: KeratinoSens HaCaT ARE-luciferase, luminescence, 24 h; series mostly up to 92.4 µM
Also: nearly all actives have a fitted effect of over 35% in size.

| Structure (SMILES) | Potency | activity, positive = activation |
| --- | --- | --- |
| Nc1cccc2c(N)cccc12 | 13.7 µM (active) | – |
| O=C(OC[C@H]1O[C@@H](OC(=O)c2cc(O)c(O)c(OC(=O)c3cc(O)c(O)c(O)c3)c2)[C@H](OC(=O)c2cc(O)c(O)c(OC(=O)c3cc(O)c(O)c(O)c3)c2)[C@@H](OC(=O)c2cc(O)c(O)c(OC(=O)c3cc(O)c(O)c(O)c3)c2)[C@@H]1OC(=O)c1cc(O)c(O)c(OC(=O)c2cc(O)c(O)c(O)c2)c1)c1cc(O)c(O)c(OC(=O)c2cc(O)c(O)c(O)c2)c1 | – | -5.14% [at 19 µM] |
| COC(=O)CC(C)CCC=C(C)C (stereo not given) | 68.6 µM (active) | – |
| CC(C)n1nc(-c2cc3cc(O)ccc3[nH]2)c2c(N)ncnc21 | inactive | – |
| CNCc1ccc(NC(=O)c2c[nH]c3c2C(=O)CCC3)cc1 | inactive | – |
| CCOC(=O)COc1ccc2c(C)c(CCN(CC)CC)c(=O)oc2c1Cl | inactive | – |
| Cc1cccc(C)c1NC(=O)CN1CCN(CCCC(c2ccc(F)cc2)c2ccc(F)cc2)CC1 | inactive | – |
| O=C(Nc1cccc([N+](=O)[O-])c1)c1cc2ccccc2cc1O | 61.1 µM (active) | – |
| COc1ccccc1N1CCN(CC(O)COc2cccc3ccccc23)CC1 (stereo not given) | inactive | – |
| CC(CN)CC(C)(C)CCN (stereo not given) | inactive | – |
| Cc1cc(NC(=O)C(=O)O)cc(C)c1Oc1ccc(O)c2c1CCC2 | inactive | – |
| OCCCS | inactive | – |
| Cc1cc(=O)oc2cc(N(C)C)ccc12 | inactive | – |
| CCCCCOc1ccccc1/C(=C\SC)n1ccnc1 | 5.96 µM (active) | – |
| CC[C@H]1CC[C@H](NCc2cc3c(cc2OC)[C@H]2C[C@H]2C(=O)N3C)[C@H](c2ccccc2)N1 | 30.6 µM (active) | – |
| C=CC(=O)OCC1CC2CC1C1CCC(COC(=O)C=C)C21 (stereo not given) | 24.3 µM (active) | – |
| CCc1c(C(=O)NN2CCCCC2)nn(-c2ccc(Cl)cc2Cl)c1-c1ccc(Br)cc1 | inactive | – |
| COC(=O)c1nc(Cl)c(Cl)nc1N | 5.96 µM (active) | – |
| c1cc(OCC2CO2)cc(OCC2CO2)c1 (stereo not given) | 24.1 µM (active) | – |
| C=CC(=O)OCCCCCCOC(=O)C=C | 27.6 µM (active) and 24.3 µM (active) | – |

| Structure (SMILES) | Potency | activity, positive = activation |
| --- | --- | --- |
| CCCCNCCCC | inactive | – |
| O=C(c1ccc(F)cc1)C1CCN(CCn2c(=S)[nH]c3ccccc3c2=O)CC1 | 23.7 µM (active) | – |
| Clc1ccc(Cn2c(CN3CCCC3)nc3ccccc32)cc1 | 33.5 µM (active) | – |
| CCC(C)(C)c1ccc(CC(C)CN2C[C@@H](C)O[C@@H](C)C2)cc1 (stereo not given in full) | inactive | – |
| CCCCCCCCCCCCCCCCCCCl | – | -2.4% [at 8.39 µM] |
| Cc1cc(Nc2ccc(O)cc2)ccc1N | 43.1 µM (active) | – |
| c1cc(CN2CCCCC2)cc(OCCCNc2nc3ccccc3s2)c1 | inactive | – |
| COC(=O)C1=C(C)NC(C)=C(C(=O)O[C@@H]2CCCN(Cc3ccccc3)C2)[C@@H]1c1cccc([N+](=O)[O-])c1 | inactive | – |
| O=[N+]([O-])c1ccc(O/N=C/c2cc(Br)c(O)c(Br)c2)c([N+](=O)[O-])c1 | 60.8 µM (active) | – |
| CCCCCCC(C)OC(=O)COc1nc(F)c(Cl)c(N)c1Cl (stereo not given) | inactive | – |
| CC(O)C#CC(C)O (stereo not given) | 21.5 µM (active) | – |
| COC(=O)C1=C(C)NC(COC(N)=O)=C(C(=O)OC(C)C)C1c1cccc(Cl)c1Cl (stereo not given) | inactive | – |
| c1ccc(Cc2ccccc2)cc1 | inactive | – |
| O=C(Nc1ccc(Cl)cc1)Nc1ccc(Cl)c(C(F)(F)F)c1 | 11.9 µM (active) | – |
| S=c1[nH]c2ccccc2s1 | 21.7 µM (active) | – |
| Oc1c(I)cc(Cl)c2cccnc12 | 2.16 µM (active) and 3.35 µM (active) | – |
| CCN(CC)CCNc1ccc(CO)c2sc3ccccc3c(=O)c12 | 11.9 µM (active) | – |
| CCOc1ccc(N=Nc2ccc(/C=C/c3ccc(N=Nc4ccc(OCC)cc4)cc3S(=O)(=O)O)c(S(=O)(=O)O)c2)cc1 | inactive | – |
| CN(C)CCCN1c2ccccc2Sc2ccc(C(F)(F)F)cc21 | inactive | – |
| CCCCCC[C@@H](O)C/C=C\CCCCCCCC(=O)O | inactive | – |

Biological target: Gonadotropin-releasing hormone receptor (Homo sapiens) (UniProt P30968)
Experiment: Human gonadotropin-releasing hormone receptor (GnRHR) small molecule agonists, calcium flux assay in GnRHR-HEK293 cells (AID 1920063)
Conditions: calcium flux fluorescence, agonist mode; series mostly up to 57.6 µM
Method in brief: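 Calcium flux, agonist mode, human GnRHR stably integrated in HEK293; dye 1 h at 37 C before compound; Ex/Em=480/540 kinetic read, 3 min; 15 concentrations, triplicate.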

Sequence of Gonadotropin-releasing hormone receptor (Homo sapiens) (P30968 whole entry, looked up): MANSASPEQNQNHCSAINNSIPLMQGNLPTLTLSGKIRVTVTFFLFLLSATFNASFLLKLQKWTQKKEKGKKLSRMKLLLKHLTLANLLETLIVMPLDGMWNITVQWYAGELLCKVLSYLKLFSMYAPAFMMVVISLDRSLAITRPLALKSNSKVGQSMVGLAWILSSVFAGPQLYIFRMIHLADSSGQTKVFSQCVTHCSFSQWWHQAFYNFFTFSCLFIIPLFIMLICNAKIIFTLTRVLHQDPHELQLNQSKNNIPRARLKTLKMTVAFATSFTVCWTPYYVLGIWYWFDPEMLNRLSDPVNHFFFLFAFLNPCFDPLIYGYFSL

| Structure (SMILES) | Potency | activity change |
| --- | --- | --- |
| Nc1cccc2c(N)cccc12 | inactive | – |
| O=C(OC[C@H]1O[C@@H](OC(=O)c2cc(O)c(O)c(OC(=O)c3cc(O)c(O)c(O)c3)c2)[C@H](OC(=O)c2cc(O)c(O)c(OC(=O)c3cc(O)c(O)c(O)c3)c2)[C@@H](OC(=O)c2cc(O)c(O)c(OC(=O)c3cc(O)c(O)c(O)c3)c2)[C@@H]1OC(=O)c1cc(O)c(O)c(OC(=O)c2cc(O)c(O)c(O)c2)c1)c1cc(O)c(O)c(OC(=O)c2cc(O)c(O)c(O)c2)c1 | – | -0.655% [at 11.8 µM, active compounds read high] |
| COC(=O)CC(C)CCC=C(C)C (stereo not given) | inactive | – |
| CC(C)n1nc(-c2cc3cc(O)ccc3[nH]2)c2c(N)ncnc21 | inactive | – |
| CNCc1ccc(NC(=O)c2c[nH]c3c2C(=O)CCC3)cc1 | inactive | – |
| CCOC(=O)COc1ccc2c(C)c(CCN(CC)CC)c(=O)oc2c1Cl | inactive | – |
| Cc1cccc(C)c1NC(=O)CN1CCN(CCCC(c2ccc(F)cc2)c2ccc(F)cc2)CC1 | inactive | – |
| O=C(Nc1cccc([N+](=O)[O-])c1)c1cc2ccccc2cc1O | inactive | – |
| COc1ccccc1N1CCN(CC(O)COc2cccc3ccccc23)CC1 (stereo not given) | inactive | – |
| CC(CN)CC(C)(C)CCN (stereo not given) | inactive | – |
| Cc1cc(NC(=O)C(=O)O)cc(C)c1Oc1ccc(O)c2c1CCC2 | inactive | – |
| OCCCS | inactive | – |
| Cc1cc(=O)oc2cc(N(C)C)ccc12 | inactive | – |
| CCCCCOc1ccccc1/C(=C\SC)n1ccnc1 | inactive | – |
| CC[C@H]1CC[C@H](NCc2cc3c(cc2OC)[C@H]2C[C@H]2C(=O)N3C)[C@H](c2ccccc2)N1 | inactive | – |
| C=CC(=O)OCC1CC2CC1C1CCC(COC(=O)C=C)C21 (stereo not given) | inactive | – |
| CCc1c(C(=O)NN2CCCCC2)nn(-c2ccc(Cl)cc2Cl)c1-c1ccc(Br)cc1 | inactive | – |
| COC(=O)c1nc(Cl)c(Cl)nc1N | inactive | – |
| c1cc(OCC2CO2)cc(OCC2CO2)c1 (stereo not given) | inactive | – |
| C=CC(=O)OCCCCCCOC(=O)C=C | inactive | – |

| Structure (SMILES) | Potency | activity change |
| --- | --- | --- |
| CCCCNCCCC | inactive | – |
| O=C(c1ccc(F)cc1)C1CCN(CCn2c(=S)[nH]c3ccccc3c2=O)CC1 | inactive | – |
| Clc1ccc(Cn2c(CN3CCCC3)nc3ccccc32)cc1 | inactive | – |
| CCC(C)(C)c1ccc(CC(C)CN2C[C@@H](C)O[C@@H](C)C2)cc1 (stereo not given in full) | inactive | – |
| CCCCCCCCCCCCCCCCCCCl | – | 0.0314% [at 5.22 µM, active compounds read high] |
| Cc1cc(Nc2ccc(O)cc2)ccc1N | inactive | – |
| c1cc(CN2CCCCC2)cc(OCCCNc2nc3ccccc3s2)c1 | inactive | – |
| COC(=O)C1=C(C)NC(C)=C(C(=O)O[C@@H]2CCCN(Cc3ccccc3)C2)[C@@H]1c1cccc([N+](=O)[O-])c1 | inactive | – |
| O=[N+]([O-])c1ccc(O/N=C/c2cc(Br)c(O)c(Br)c2)c([N+](=O)[O-])c1 | inactive | – |
| CCCCCCC(C)OC(=O)COc1nc(F)c(Cl)c(N)c1Cl (stereo not given) | inactive | – |
| CC(O)C#CC(C)O (stereo not given) | inactive | – |
| COC(=O)C1=C(C)NC(COC(N)=O)=C(C(=O)OC(C)C)C1c1cccc(Cl)c1Cl (stereo not given) | inactive | – |
| c1ccc(Cc2ccccc2)cc1 | inactive | – |
| O=C(Nc1ccc(Cl)cc1)Nc1ccc(Cl)c(C(F)(F)F)c1 | inactive | – |
| S=c1[nH]c2ccccc2s1 | inactive | – |
| Oc1c(I)cc(Cl)c2cccnc12 | inactive | – |
| CCN(CC)CCNc1ccc(CO)c2sc3ccccc3c(=O)c12 | inactive | – |
| CCOc1ccc(N=Nc2ccc(/C=C/c3ccc(N=Nc4ccc(OCC)cc4)cc3S(=O)(=O)O)c(S(=O)(=O)O)c2)cc1 | inactive | – |
| CN(C)CCCN1c2ccccc2Sc2ccc(C(F)(F)F)cc21 | inactive | – |
| CCCCCC[C@@H](O)C/C=C\CCCCCCCC(=O)O | inactive | – |
